This passage reports binding signal results from paper PMC7862700, “An all-to-all approach to the identification of sequence-specific readers for epigenetic DNA modifications on cytosine”.

Assay in all cases: DAPPL (digital affinity profiling via proximity ligation, sequencing); 10 mM Tris-HCl pH 7.5, 50 mM NaCl, 1 mM DTT, 4% glycerol, room temperature, 30 min; GST-TFs on glutathione beads, 16-mer random dsDNA library, 0.1% formaldehyde crosslink after washing; high values mean tight binding
Conditions in all cases: protein: recombinant; tags: N-terminal GST; dsDNA, one strand shown

One test deals with T1, FLI1 (Homo sapiens, UniProt Q01543 1-452).
T1 sequence: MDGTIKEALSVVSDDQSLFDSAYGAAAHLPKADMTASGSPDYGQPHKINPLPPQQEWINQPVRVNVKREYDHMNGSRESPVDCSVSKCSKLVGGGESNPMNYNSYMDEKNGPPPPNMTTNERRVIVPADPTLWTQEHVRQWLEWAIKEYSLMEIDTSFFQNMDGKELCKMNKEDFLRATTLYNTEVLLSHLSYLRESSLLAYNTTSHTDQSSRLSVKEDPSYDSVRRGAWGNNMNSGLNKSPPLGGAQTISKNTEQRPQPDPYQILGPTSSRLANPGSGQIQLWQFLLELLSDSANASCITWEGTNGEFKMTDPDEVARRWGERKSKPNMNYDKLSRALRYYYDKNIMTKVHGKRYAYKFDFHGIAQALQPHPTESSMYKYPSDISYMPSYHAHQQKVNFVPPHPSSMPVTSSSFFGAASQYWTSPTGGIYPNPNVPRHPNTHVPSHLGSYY
The procedure, abridged: (§1)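 Human transcription factors were made in yeast as GST fusions, captured on glutathione beads and barcoded with DNA. With a tag-only sample included, the pool was incubated with 200 nmole of a random double-stranded 16-mer DNA library in Tris/NaCl/DTT/glycerol buffer at room temperature for 30 min, then crosslinked with 0.1% formaldehyde after washing, ligated by proximity, amplified and sequenced. For binding signal, each hexamer's read frequency for a factor is divided by its frequency for the tag-only sample.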

Another test addresses T2, ELK1 (Homo sapiens, UniProt P19419 1-428).
T2 sequence: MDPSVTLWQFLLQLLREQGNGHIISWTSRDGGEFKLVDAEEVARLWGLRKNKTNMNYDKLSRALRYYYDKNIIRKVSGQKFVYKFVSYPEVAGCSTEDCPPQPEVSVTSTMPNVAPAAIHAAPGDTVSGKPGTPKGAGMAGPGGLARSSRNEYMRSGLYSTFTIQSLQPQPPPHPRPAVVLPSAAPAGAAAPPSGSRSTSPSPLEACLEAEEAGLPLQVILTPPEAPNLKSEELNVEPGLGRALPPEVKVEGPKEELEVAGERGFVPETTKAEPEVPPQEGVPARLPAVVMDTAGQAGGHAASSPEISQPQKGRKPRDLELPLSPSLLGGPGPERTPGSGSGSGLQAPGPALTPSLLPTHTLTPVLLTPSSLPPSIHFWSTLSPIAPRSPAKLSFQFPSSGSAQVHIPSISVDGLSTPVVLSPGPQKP
The gist of the method:
as §1

Another test has as its target T3, GABPA (Homo sapiens, UniProt Q06546 1-454).
T3 sequence: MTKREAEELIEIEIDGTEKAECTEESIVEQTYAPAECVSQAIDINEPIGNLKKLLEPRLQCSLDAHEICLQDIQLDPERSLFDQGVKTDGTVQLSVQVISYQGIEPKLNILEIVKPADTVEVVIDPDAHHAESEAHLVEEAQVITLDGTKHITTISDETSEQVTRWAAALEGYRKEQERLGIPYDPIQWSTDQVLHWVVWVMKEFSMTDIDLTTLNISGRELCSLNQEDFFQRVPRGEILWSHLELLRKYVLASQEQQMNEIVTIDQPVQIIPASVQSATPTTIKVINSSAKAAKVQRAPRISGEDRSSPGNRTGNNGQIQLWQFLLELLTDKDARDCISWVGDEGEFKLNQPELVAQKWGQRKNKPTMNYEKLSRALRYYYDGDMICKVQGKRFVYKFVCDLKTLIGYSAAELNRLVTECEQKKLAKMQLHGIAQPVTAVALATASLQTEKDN
The procedure, abridged: as §1

Another test concerns the target T4, ERG (Homo sapiens, UniProt P11308 1-479).
T4 sequence: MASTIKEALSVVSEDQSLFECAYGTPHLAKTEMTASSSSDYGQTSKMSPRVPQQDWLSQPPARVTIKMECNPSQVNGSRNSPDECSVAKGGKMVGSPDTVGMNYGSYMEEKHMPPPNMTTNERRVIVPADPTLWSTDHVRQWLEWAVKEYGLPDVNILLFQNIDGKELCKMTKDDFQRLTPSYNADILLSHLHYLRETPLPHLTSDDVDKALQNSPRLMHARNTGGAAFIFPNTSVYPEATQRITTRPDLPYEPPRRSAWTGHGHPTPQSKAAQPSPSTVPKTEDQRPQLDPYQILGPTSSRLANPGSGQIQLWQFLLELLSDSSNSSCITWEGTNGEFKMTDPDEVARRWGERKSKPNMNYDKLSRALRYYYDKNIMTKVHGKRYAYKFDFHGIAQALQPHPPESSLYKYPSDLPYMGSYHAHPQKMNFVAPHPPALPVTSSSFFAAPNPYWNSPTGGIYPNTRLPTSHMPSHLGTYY
The procedure, abridged:
as §1

For another test, the target named is ELF1 (Homo sapiens, UniProt P32519 1-619). The gist of the method:
as §1

Another test concerns the target T5, EHF (Homo sapiens, UniProt Q9NZC4 1-300).
T5 sequence: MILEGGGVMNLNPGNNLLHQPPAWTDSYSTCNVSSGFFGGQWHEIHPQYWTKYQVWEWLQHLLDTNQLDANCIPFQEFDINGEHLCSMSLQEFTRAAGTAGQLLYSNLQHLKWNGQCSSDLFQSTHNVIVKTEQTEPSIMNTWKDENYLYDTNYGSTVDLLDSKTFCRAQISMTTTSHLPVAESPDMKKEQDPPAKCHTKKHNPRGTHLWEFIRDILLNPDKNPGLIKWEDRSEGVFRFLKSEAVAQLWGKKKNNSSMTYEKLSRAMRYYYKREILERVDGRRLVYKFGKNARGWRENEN
The procedure, abridged: as §1

In another test the target is SPI1 (Homo sapiens, UniProt P17947 1-270). The gist of the method: as §1
Another test deals with SPIB (Homo sapiens, UniProt Q01892 1-262). The gist of the method: as §1
SPIB, sequence (Q01892 whole entry): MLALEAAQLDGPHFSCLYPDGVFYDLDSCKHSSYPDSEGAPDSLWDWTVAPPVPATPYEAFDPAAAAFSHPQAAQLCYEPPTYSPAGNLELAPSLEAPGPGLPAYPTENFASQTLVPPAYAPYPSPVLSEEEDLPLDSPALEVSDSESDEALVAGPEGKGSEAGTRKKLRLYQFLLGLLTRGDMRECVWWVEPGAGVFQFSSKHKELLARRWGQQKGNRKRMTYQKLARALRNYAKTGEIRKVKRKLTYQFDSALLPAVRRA
The next test has as its target T6, ELK3 (Homo sapiens, UniProt P41970 1-407).
T6 sequence: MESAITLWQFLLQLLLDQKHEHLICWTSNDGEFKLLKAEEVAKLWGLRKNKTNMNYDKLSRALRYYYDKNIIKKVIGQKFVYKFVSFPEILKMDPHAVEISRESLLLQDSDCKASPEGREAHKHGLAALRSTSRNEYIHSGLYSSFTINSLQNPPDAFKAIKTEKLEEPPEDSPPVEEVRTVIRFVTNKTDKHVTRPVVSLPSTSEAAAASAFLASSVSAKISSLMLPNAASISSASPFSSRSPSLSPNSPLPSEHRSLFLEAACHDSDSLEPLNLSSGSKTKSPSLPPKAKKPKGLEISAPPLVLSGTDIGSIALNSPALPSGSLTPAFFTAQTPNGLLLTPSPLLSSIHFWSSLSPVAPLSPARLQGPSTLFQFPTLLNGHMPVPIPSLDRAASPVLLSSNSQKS
The procedure, abridged:
as §1

In a further test the target is T7, FEV (Homo sapiens, UniProt Q99581 1-238).
T7 sequence: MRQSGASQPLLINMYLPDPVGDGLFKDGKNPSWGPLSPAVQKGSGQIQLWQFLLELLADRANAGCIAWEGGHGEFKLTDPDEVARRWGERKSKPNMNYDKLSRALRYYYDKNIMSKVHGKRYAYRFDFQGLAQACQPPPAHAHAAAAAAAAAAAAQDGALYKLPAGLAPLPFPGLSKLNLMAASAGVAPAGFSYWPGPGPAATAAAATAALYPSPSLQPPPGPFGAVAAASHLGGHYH
The procedure, abridged: as §1

The next test has as its target ETV5 (Homo sapiens, UniProt P41161 1-510). The procedure, abridged: as §1
A further test has as its target T8, SPIC (Homo sapiens, UniProt Q8N5J4 1-248).
T8 sequence: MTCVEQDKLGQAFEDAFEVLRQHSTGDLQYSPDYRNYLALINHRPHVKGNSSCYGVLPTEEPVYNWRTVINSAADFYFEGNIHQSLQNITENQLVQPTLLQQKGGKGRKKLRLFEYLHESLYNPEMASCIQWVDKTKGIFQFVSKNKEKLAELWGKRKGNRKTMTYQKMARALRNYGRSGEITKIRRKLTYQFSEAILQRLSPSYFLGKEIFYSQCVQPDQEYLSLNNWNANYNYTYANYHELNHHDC
The gist of the method: as §1

The next test has as its target ELF4 (Homo sapiens, UniProt Q99607 1-663). The procedure, abridged:
as §1

The target of a further test is T9, ELK4 (Homo sapiens, UniProt P28324-2 1-405).
T9 sequence: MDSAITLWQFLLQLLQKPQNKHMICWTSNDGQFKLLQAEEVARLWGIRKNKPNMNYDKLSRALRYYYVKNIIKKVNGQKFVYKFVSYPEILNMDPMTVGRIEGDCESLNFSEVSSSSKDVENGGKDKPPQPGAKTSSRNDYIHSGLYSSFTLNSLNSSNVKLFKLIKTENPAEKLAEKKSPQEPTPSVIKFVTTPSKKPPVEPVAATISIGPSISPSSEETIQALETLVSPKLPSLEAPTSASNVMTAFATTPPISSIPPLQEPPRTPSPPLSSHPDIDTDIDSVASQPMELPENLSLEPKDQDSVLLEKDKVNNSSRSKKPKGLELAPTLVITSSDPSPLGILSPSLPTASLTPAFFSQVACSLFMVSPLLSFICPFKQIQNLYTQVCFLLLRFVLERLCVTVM
The gist of the method:
as §1

The target in another test is T10, ETV2 (Homo sapiens, UniProt O00321 1-342).
T10 sequence: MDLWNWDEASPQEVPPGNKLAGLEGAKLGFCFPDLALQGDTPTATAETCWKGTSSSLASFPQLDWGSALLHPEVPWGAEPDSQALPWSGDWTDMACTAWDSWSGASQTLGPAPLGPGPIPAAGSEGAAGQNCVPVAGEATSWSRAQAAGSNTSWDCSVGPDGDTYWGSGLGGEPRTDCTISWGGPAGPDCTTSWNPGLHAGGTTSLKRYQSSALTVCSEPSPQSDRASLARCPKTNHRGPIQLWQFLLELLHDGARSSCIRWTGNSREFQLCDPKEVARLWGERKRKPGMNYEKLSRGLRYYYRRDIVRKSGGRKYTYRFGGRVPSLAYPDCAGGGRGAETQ
The procedure, abridged: as §1

Another test has as its target ETV1 (Homo sapiens, UniProt P50549 1-477). The procedure, abridged: as §1
Another test has as its target T11, ELF3 (Homo sapiens, UniProt P78545 1-371).
T11 sequence: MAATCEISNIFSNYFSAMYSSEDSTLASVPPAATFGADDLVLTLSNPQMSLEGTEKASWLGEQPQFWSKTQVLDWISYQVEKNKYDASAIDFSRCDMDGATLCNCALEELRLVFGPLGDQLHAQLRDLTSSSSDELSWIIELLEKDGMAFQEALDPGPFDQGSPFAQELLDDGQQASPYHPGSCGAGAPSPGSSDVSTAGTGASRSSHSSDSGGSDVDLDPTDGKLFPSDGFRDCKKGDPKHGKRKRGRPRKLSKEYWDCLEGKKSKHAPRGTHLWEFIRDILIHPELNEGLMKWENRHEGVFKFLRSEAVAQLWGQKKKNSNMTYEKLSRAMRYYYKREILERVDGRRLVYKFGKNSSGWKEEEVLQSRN
The gist of the method:
as §1

ETV5, sequence (P41161 whole entry): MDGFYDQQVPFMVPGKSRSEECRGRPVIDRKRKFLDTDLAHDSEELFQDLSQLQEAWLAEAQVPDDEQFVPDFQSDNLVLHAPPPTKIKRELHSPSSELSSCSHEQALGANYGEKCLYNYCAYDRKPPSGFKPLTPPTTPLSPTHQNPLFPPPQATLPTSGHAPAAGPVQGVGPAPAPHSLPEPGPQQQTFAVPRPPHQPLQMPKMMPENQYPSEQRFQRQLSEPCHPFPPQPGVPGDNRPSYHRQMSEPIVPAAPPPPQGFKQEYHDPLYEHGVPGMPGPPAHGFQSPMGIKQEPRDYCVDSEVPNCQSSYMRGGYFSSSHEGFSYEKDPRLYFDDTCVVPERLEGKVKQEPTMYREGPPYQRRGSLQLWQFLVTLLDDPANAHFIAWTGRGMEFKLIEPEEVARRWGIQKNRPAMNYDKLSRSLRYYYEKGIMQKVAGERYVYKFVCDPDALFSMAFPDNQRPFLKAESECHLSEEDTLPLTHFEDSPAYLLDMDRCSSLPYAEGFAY
ELF1, sequence (P32519 whole entry): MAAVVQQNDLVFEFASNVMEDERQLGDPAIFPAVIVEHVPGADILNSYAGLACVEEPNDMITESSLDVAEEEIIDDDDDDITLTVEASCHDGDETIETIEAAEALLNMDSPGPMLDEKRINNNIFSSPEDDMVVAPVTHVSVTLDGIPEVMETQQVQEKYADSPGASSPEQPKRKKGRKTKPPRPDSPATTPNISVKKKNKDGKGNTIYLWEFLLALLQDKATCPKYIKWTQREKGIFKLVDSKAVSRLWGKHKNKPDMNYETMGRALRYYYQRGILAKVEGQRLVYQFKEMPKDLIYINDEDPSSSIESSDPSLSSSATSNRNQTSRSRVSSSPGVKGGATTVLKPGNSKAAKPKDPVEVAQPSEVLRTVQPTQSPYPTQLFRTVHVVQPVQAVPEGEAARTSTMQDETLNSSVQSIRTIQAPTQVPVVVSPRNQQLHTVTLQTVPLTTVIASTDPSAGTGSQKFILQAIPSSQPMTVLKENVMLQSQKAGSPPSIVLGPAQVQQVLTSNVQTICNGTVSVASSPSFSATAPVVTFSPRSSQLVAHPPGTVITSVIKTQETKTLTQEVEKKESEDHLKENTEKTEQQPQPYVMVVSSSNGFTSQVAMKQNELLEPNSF
ETV1, sequence (P50549 whole entry): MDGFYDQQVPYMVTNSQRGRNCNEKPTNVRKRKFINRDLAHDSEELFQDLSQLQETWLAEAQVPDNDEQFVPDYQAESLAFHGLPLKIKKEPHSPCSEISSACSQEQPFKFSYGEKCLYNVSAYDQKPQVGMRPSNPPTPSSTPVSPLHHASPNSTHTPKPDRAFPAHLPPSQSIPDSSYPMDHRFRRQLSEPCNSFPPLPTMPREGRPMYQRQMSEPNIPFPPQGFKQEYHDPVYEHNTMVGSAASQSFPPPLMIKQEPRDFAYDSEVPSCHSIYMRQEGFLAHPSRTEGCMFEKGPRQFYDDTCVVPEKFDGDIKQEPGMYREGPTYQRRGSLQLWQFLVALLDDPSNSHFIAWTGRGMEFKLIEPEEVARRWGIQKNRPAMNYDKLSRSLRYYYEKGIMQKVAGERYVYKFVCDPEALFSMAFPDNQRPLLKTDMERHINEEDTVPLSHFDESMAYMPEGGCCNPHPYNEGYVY
ELF4, sequence (Q99607 whole entry): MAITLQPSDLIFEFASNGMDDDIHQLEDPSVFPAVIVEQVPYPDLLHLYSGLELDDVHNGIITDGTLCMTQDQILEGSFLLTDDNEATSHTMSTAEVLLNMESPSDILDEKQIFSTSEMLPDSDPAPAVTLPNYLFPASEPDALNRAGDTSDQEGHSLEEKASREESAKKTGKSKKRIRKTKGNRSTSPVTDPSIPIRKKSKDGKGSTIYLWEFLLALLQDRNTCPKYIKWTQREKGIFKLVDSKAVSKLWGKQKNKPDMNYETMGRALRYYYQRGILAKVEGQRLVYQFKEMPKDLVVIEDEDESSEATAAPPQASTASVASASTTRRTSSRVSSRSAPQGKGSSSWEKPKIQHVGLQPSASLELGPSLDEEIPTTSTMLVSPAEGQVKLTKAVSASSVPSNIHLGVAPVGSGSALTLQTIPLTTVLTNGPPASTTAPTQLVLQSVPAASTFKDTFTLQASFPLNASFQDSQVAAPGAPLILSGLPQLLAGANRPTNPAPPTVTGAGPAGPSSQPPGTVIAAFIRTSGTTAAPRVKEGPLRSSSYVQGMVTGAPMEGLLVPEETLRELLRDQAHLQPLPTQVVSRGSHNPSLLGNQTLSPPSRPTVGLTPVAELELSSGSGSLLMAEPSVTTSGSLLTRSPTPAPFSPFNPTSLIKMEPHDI

Take GGTCCC: the binding signal with FLI1 was 1.13 fold enrichment (6-mer frequency, TF over GST control); in the test with ELK1, 1.21 fold enrichment (6-mer frequency, TF over GST control); in the test with GABPA it was 1.16 fold enrichment (6-mer frequency, TF over GST control); with ERG it was 1.21 fold enrichment (6-mer frequency, TF over GST control); with ELF1, 1.17 fold enrichment (6-mer frequency, TF over GST control); in the test with EHF, 1.19 fold enrichment (6-mer frequency, TF over GST control). The binding signal in the test with SPI1 was 1.1 fold enrichment (6-mer frequency, TF over GST control); in the test with SPIB, 1.31 fold enrichment (6-mer frequency, TF over GST control); with ELK3, 1.16 fold enrichment (6-mer frequency, TF over GST control); in the test with FEV, 1.1 fold enrichment (6-mer frequency, TF over GST control); with ETV5, 1.13 fold enrichment (6-mer frequency, TF over GST control); with SPIC, 1.18 fold enrichment (6-mer frequency, TF over GST control). The binding signal is 1.16 fold enrichment (6-mer frequency, TF over GST control) with ELF4; 1.29 fold enrichment (6-mer frequency, TF over GST control) with ELK4; 1.16 fold enrichment (6-mer frequency, TF over GST control) in the test with ETV2; 1.3 fold enrichment (6-mer frequency, TF over GST control) with ETV1.

For AAGTTG, the binding signal with FLI1 is 1.09 fold enrichment (6-mer frequency, TF over GST control); with ELK1, 1.07 fold enrichment (6-mer frequency, TF over GST control); with GABPA, 1.1 fold enrichment (6-mer frequency, TF over GST control); with ERG, 1.08 fold enrichment (6-mer frequency, TF over GST control); with ELF1, 1.08 fold enrichment (6-mer frequency, TF over GST control); in the test with EHF, 1.14 fold enrichment (6-mer frequency, TF over GST control). In addition, the binding signal with SPI1 was 1.13 fold enrichment (6-mer frequency, TF over GST control); in the test with SPIB it was 1.1 fold enrichment (6-mer frequency, TF over GST control); in the test with ELK3, 1.11 fold enrichment (6-mer frequency, TF over GST control); with FEV it was 1.05 fold enrichment (6-mer frequency, TF over GST control); in the test with ETV5, 1.16 fold enrichment (6-mer frequency, TF over GST control); in the test with SPIC, 1.08 fold enrichment (6-mer frequency, TF over GST control). Further, the binding signal in the test with ELF4 was 1.14 fold enrichment (6-mer frequency, TF over GST control); in the test with ELK4 it was 1.12 fold enrichment (6-mer frequency, TF over GST control); in the test with ELF3, 1.12 fold enrichment (6-mer frequency, TF over GST control); in the test with ETV1, 1.02 fold enrichment (6-mer frequency, TF over GST control).
